Sampled rows, rich in hits. Any-hit rate of the full collection: about 6.2%.
HCMV inh: qHTS Assay for inhibitors of the human cytomegalovirus (HCMV); activity change, negative = inhibition, % at 57.5 µM; HFF cells, HCMV-luciferase reporter, 72 h; active compounds read low; hit rate 4.5% among 410,000; in the data active means activity change below about -60%; inconclusive means no clear call, values can overlap the other calls; inactive means above about -39%
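Two compound doses tested in HFFs infected with HCMV-luciferase, MOI 1 PFU/cell, 72 h at 37C. Lysate luminescence read with OneGlo; data normalized against buffer-only and 10uM Salinomycin inhibitor controls.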
LASV entry inh: qHTS for Inhibitors of binding or entry into cells for Lassa Virus | Lassa virus pseudotype entry inhibition, cell reporter | Potency, µM (top dose mostly 37.9 µM), for inactives: top-dose activity change, negative = inhibition, actives largely listed as inhibitors | hit rate 1.2% among 300,000 | AID 540256, 2011; calls by dose curve; tested in HEK293 cells; further: potency means the concentration at half of the fitted maximal effect; nearly all actives have a fitted effect of over 50% in size
FMDV antiviral: High Throughput Screening for Foot and Mouth Disease Virus Antivirals. FMDV antiviral cell-based qHTS. hit rate 1.2% among 410,000. AID 1159524, 2015. Potency, µM (highest dose often 57.9 µM), without a hit: at the highest dose activity change, negative = inhibition, usual class: inhibitors; calls by dose curve; tested in HEK293T cells; further: read-out not given here; potency means the concentration at half of the fitted maximal effect; nearly all actives have a fitted effect of over 45% in size
MARV entry inh: qHTS for inhibitors of binding or entry into cells for Marburg Virus; hit rate 1.8% among 300,000; AID 540276, 2011; Marburg virus pseudotyped entry inhibition, cell reporter; Potency, µM (doses to about 37.8 µM), without a hit: top-dose activity change, negative = inhibition, usual class: inhibitors; calls by dose curve; tested in HEK293 cells; further: potency means the concentration at half of the fitted maximal effect
Numbers without * were called inactive; ? = inconclusive; . = no result given; [ ] = remark or other dose. On the % scale 0 is the no-effect control and ±100 the full control effect.

SMILES	HCMV inh	LASV entry inh	FMDV antiviral	MARV entry inh
Clc1cc2c(cc1/C=N/Nc1nc(N3CCOCC3)nc(N3CCOCC3)n1)OCO2	3	1%[46.1 µM]	-23%	-18%[46.1 µM]
CCCc1cc(=O)oc2c(C)c(OCC(=O)NCCCn3ccnc3)ccc12	-10	14%[46.1 µM]	-5%	9%[46.1 µM]
C=CC[C@@H]1C=C[C@H](ON=C[C@@H](N[S+](=O)([O-])c2ccc(C)cc2)[C@H](C)C=CCC(=O)OC)[C@H](CO)O1	.	.	.	-14%[14.2 µM]
O=C(NC1CCCCC1)C(c1cccnc1)N(C(=O)CCl)c1cccc(Cl)c1 (stereo not given)	-104*	?	7.9µM*	?
O=C(CSc1ccc(F)cc1)N1CCC(c2nc3ccccc3s2)CC1	?	-11%	?	?
Cc1cc2c(NCCc3ccccc3)ncnc2s1	-88*	?	-20%	7.1µM*
CC(=O)C1=C(C)N(Cc2ccccc2)C(=O)N[C@@H]1c1cccc(C(F)(F)F)c1	-3	-2%	?	?
COc1ccc(NS(=O)(=O)c2ccc3oc(SCc4ccc(F)cc4)nc3c2)cc1	-61*	?	?	?
N#CC(C(=O)C1=C(Cl)CCCC1)=C1SCCCS1	.	.	.	3%
COc1ccc(-c2cc(C)cc3c2OC(CNC(=O)/C=C/c2ccncc2)C3)nn1 (stereo not given)	.	.	-17%	.
O=C1/C(=C/c2cccnc2)SC(=NCc2ccccc2)N1Cc1ccccc1	-15	0%[46.1 µM]	-5%	?
O=c1[nH]c2ccc(Cl)cc2c(-c2ccccc2)c1N1CCN(CCO)CC1	-28	?	-24%	10µM*
C=C1C(=O)OC2C=C(C)CCC=C(C)CCC12 (stereo not given)	.	.	-20%	.
COc1ccc2sc(N(Cc3cccnc3)C(=O)c3ccc4c(c3)OCCO4)nc2c1	-90*	?	?	.
CC(Oc1ccc(Cl)cc1Cl)C(=O)Nc1ccc(N2CCN(C)CC2)cc1 (stereo not given)	15	?	-14%	12µM*
O=C(Nc1ccc(N2CCCCC2)cc1)c1ccccn1	.	0.52µM*	2.8µM*	0.46µM*
COc1ccc(OC)c(CCNc2ncnc3onc(-c4ccc(F)cc4)c23)c1	-25	?	?	.
C=C1C2C[C@H](O)C(C)(C)[C@@]2(O)[C@H](O)C[C@]23C[C@@](C)(O)[C@H](CC[C@H]12)[C@H]3OC(C)=O (stereo not given in full)	-1	1%	6%	25%
C[C@]12C[C@@](C)(C=C1C=Cc1ccccc1)C(=O)C[C@H]2c1ccccc1	.	.	.	3%[14.2 µM]
CCn1c2ccccc2c2nnc(N3CCN(c4cccc(Cl)c4)CC3)nc21	?	?	0%	.
COc1ccc(-c2cc(-c3cccs3)c(C#N)c(SCC(=O)NCc3ccccc3)n2)cc1	10	?	7%	?
COc1ccc(N(CC(=O)NCCSc2ccccn2)S(=O)(=O)c2ccccc2)cc1OC	124	.	3%	-3%[46.1 µM]
CC1CCCN(S(=O)(=O)c2cc(C(=O)NCCc3ccc(S(N)(=O)=O)cc3)ccc2Cl)C1 (stereo not given)	?	.	18µM*	.
Cc1ccc(-c2nnn(CC(=O)N(CC(=O)NC3CCCC3)c3cccc(F)c3)n2)o1	-85*	-5%[46.1 µM]	11%	-7%[46.1 µM]
COc1ccc(N(C(=O)CCC(=O)Nc2cc(C)on2)C(C(=O)NC2CCCC2)c2ccco2)cc1 (stereo not given)	-35	2%	25%	-2%[46.1 µM]
SMILES	HCMV inh	LASV entry inh	FMDV antiviral	MARV entry inh
CC=C(C)[C@H](O)C[Si](C)(C)c1ccccc1	.	.	.	-3%[14.2 µM]
CCCc1ccc(Oc2cn[nH]c2-c2ccc(O)c(C)c2O)cc1	-61*	-24%	.	?
CCC1(C2CCN(Cc3cccc(Cl)c3)CC2)NC(=O)N(CC2COc3ccccc3O2)C1=O (stereo not given)	.	.	-11%	.
COC(=O)C1=C(C)NC(=O)/C1=C\c1cc(C)n(-c2cc(C)cc(C)c2)c1C	-31	?	-19%	?
Cc1cc(C(=O)NNc2ccc(Cl)cc2)no1	-35	-8%[46.1 µM]	1%	4.5µM*
OCCN1CCN(CCCN2c3ccccc3C=Cc3ccccc32)CC1	-24	?	.	7.9µM*
CCOC(=O)c1c(C)c2c(=O)[nH]cnc2n1-c1ccccc1	-62*	.	-27%	.
CC(=O)N1CCN(CC(=O)Nc2cc([N+](=O)[O-])ccc2Cl)CC1	0	.	-10%	5%[46.1 µM]
Cc1cccc(C)c1Nc1nnc(SCC(=O)NC(=O)c2cccn2C)s1	20	16%	-8%	0%
CCOc1ccccc1-c1ccc(C(=O)NCc2ccccc2)o1	-2	7.3µM*	29%	7%
CC1=CC[C@@H](COc2ccccc2)O[C@@]2(C1)C(=O)N(CC1CC1)c1ccccc12	.	.	.	20%[14.2 µM]
OCc1nc2ccccc2n1CC(O)Cn1ccc2ccccc21 (stereo not given)	?	-22%	28µM*	-12%
O=C(CN1c2ccccc2S(=O)(=O)c2ccccc21)Nc1ccccc1F	-63*	-14%[46.1 µM]	0%	2%[46.1 µM]
